Screening results as filed in PubChem.
A selection: hits, their analogues and other compounds. The true share with any hit is near 5.7%.
GLP1R cytotox – cytotoxicity counter-screen for GLP-1 receptor inverse agonists; HEK293 cAMP-luciferase reporter cells, luminescence, 24 h; Potency, µM (highest dose often 38.3 µM), inactives show top-dose activity change, negative = inhibition, actives largely listed as inhibitors; 410,000 compounds, 0.13% hits; AID 624418;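 also: loss of luciferase light is scored as toxicity; potency is read from the fitted curve at half-maximal effect; % is scaled to controls: 0 for no effect and ±100 for the full control effect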
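Seeding density was 200 cells/uL; after overnight-length (12 h) culture, 23 nL compounds went on for 24 h at 37 °C. Readout used a luciferase detection reagent, luminescence taken after 12 min at room temperature.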
GLP-1R inv ag – GLP-1 receptor (human) inverse agonism. P43220. HEK293 GLP-1R CRE-luciferase, luminescence, 24 h; GLP-1R form is constitutively active. Potency, µM (top dose mostly 38.3 µM), for inactives: at the highest dose activity change, negative = inhibition, most hits filed as inhibitors. 410,000 compounds, 1.6% hits; also: potency is read from the fitted curve at half-maximal effect; % is scaled to controls: 0 for no effect and ±100 for the full control effect; nearly all actives have a fitted effect of over 55% in size
Target sequence (P43220 whole entry, looked up): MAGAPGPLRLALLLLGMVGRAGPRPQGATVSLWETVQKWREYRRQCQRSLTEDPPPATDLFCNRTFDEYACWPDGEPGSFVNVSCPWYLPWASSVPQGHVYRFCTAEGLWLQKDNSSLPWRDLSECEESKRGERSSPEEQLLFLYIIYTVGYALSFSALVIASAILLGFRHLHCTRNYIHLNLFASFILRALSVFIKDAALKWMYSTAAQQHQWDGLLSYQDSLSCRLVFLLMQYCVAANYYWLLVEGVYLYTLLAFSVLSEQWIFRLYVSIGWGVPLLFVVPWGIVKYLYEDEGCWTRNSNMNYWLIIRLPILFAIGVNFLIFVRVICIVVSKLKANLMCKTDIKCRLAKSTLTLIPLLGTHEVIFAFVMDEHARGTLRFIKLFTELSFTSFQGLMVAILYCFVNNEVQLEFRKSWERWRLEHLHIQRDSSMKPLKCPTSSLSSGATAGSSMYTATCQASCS
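Seeding at 200 cells/uL, 12 h culture, 24 hr compound treatment, then luciferase reagent and a luminescence read; cells are HEK293 stably expressing a constitutively active GLP-1R plus cAMP-responsive luciferase.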
DRD3 agonist – D3 dopamine receptor (human) agonism; P35462; D3R DiscoveRx beta-arrestin cells, luminescence, 90 min; AID 652048; 410,000 compounds, 0.58% hits; max activation, %; in the data active = max activation above about 30%; also: 0% is about no effect
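Cells at 1500/well, incubated overnight, then treated with pinned compounds (dopamine as control) for 90 min at 37 degrees C. DiscoveRx reagent added for 30 - 60 minutes at room temperature; luminescence read.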
GLP-1R agonist – activates the human GLP-1 receptor. HEK293 GLP-1R CRE-luciferase, luminescence, 4-6 h; cells express a hypersensitive GLP-1R form. Potency, µM (doses to about 45.6 µM), for inactives: at the highest dose activation, usual class: activators. P43220. 380,000 compounds, 0.007% hits. AID 624172; also: potency is read from the fitted curve at half-maximal effect; % of control where 0% means no effect
ClpP mod – qHTS Assay for Activators of ClpP. Potency, µM (highest dose often 57.5 µM), for inactives: at the top dose activity change, negative = active. ATP-dependent Clp protease proteolytic subunit (Bacillus subtilis (strain 168)), P80244. purified B. subtilis ClpP, FRET peptide cleavage, 20 min. 340,000 compounds, 1.9% hits; active = well fitted falling curve with a large enough effect; inconclusive = small, poorly fitted or top-dose-only effect; inactive = no such curve, though single readings can be large or run the other way; also: potency is read from the fitted curve at half-maximal effect; the source files actives as falling curves though it sought activators and does not explain the sign; nearly all actives have a fitted effect of over 65% in size
Target sequence (P80244 whole entry, looked up): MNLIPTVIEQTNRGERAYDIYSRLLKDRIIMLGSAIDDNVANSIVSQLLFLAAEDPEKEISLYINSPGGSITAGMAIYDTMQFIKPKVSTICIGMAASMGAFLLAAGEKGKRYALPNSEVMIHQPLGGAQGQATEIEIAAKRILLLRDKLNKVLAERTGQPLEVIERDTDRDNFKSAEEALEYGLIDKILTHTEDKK
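FRET quenching reversal measured ClpP activation: 10 microg/mL B. subtilis ClpP at pH 8 with the FRET-FV decapeptide, read at 430 nm after 320 nm excitation. The 20-min minus 0-min signal was scaled between DMSO/no-enzyme wells and ADEP (5.8 microM final).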
DRD3 antagonist – D3 dopamine receptor (human) antagonism | P35462 | D3R cells, DiscoveRx beta-arrestin luminescence, antagonist mode; stronger effect = lower value | max response, negative = inhibition, % | 360,000 compounds, 2.5% hits | AID 652054; in the data active = max response below about -50%; inconclusive = no clear call, values can overlap the other calls; also: % is scaled to controls: 0 for no effect and ±100 for the full control effect
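Cells plated overnight at 1500 cells/well, then exposed to library compounds with dopamine controls for 90 minutes at 37 degrees C. DiscoveRx reagent added for 30–60 minutes at room temperature; luminescence read, quantitative HTS format.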
* hit, by the source's call; ? = inconclusive; nt = not tested or not shown. Unless noted, calls follow the shape of the dose curve; as a rule, active = well fitted curve in the direction sought with a large enough effect; inconclusive = small, poorly fitted or top-dose-only effect, or another doubt; inactive = no such curve, though single readings can be large; an effect the other way counts as inactive or inconclusive.

SMILES	GLP1R cytotox	GLP-1R inv ag	DRD3 agonist	GLP-1R agonist	ClpP mod	DRD3 antagonist
COC(=O)c1ccc(NC(=O)CCc2c(C)nc3c(c(C)nn3C(C)(C)C)c2C)cc1	1%	-5%	22	-1%	-1%	nt
Cc1c(Cl)cccc1NC(CC(=O)c1ccccc1)C(=O)O (stereo not drawn)	-15%	-29%	-8	-2%	25µM*	-28
Cc1ccc(S(=O)(=O)c2cn(Cc3cccc(F)c3)c3cc(N4CCCC4)c(F)cc3c2=O)cc1	1%	13%	4	nt	3.5µM*	nt
CC(=O)N(c1ccc(Cl)cc1)c1c[nH]c2ccccc12	1%	-8%	-25	2%	-1%	-67*
CN(C)c1ccc(/C=[N+]2\C(=O)CC(=O)NC2=O)cc1	nt	nt	nt	nt	1%	nt
CCCOc1ccc(NC(=O)CC2C(=O)N(C)C(=S)N2Cc2cccs2)cc1 (stereo not drawn)	-19%	7.9µM*	-6	-7%	-3%	-3
Clc1ccc(-c2ccc(CNCc3ccccn3)o2)cc1	-4%	-5%	-22	2%	-3%	-69*
CCc1nnc(NC(=O)c2nc(S(=O)(=O)Cc3cccc(C)c3)ncc2Cl)s1	?	?	-24	-5%	1%	-70*
CCOC(=O)c1cnc(Nc2nc3ccccc3o2)nc1CSC(=S)N(CC)CC	-63%	-79%	-8	13%	1%	-60*
Cc1ccccc1N=CC1=C(O)c2ccccc2C1=O	12%	-33%	-10	-3%	nt	-19
COc1ccc(/C=N/Nc2nc(NCc3ccco3)nc(Nc3ccc(OC)cc3)n2)cc1	-17%	-15%	0	19%	1%	9
CCC(C)NC(=O)CSC1=Nc2ccccc2C2=NC(c3ccccc3)C(=O)N12 (stereo not drawn)	-11%	8%	-11	1%	16µM*	-13
COc1cc2c(cc1OC)CN(Cc1cc(=O)oc3cc(C)c(Cl)cc13)CC2	1%	13%	11	3%	1%	-5
CCN1CCCC1CNC(=O)c1cc([N+](=O)[O-])c(N(C)C)cc1OC (stereo not drawn)	-14%	17%	-28	9%	-1%	-103*
CN1CCC/C1=C/C=C1\SC(=S)NC1=O	?	13%	-12	14%	-20%	-64*
COc1ccc(C)cc1NC(=O)CCN1CCN(c2ccccc2)CC1	5%	?	39*	15%	nt	?
COC(=O)c1ccc(Cn2c(=O)cc(C(F)(F)F)c3c(C)nn(C)c32)cc1	5%	14%	6	nt	-15%	nt
C[C@@H]1COc2cc(N3CCC[C@@H]3CO)ccc2S(=O)(=O)N1	3%	22%	-2	-5%	0%	2
O=c1c(Cc2ccc(F)cc2)c(O)ccn1Cc1cccc(Cl)c1	-7%	7.9µM*	-5	-10%	1%	35
O=C(COc1ccc(Cl)cc1)Nc1ccc(Cc2ccncc2)cc1	-6%	?	7	16%	7.1µM*	-25
CCc1cc(C(=O)N2CCOCC2)c(NC2=NS(=O)(=O)c3ccccc32)s1	-15%	16%	2	-12%	-1%	-69*
COc1ccc(NC(=O)CN2CCN(c3ccccc3F)CC2)cc1	8%	-38%	-11	-1%	-1%	-87*
Cc1ccc2c(c1)[C@H]1[C@H](CO2)[C@H](c2ccccc2)[C@]2(C)C(=O)Nc3ccc(Br)cc3C(=O)N12	5%	3.2µM*	3	-6%	-2%	-7
O=C(/C=C/NNC(=O)c1ccccc1)c1ccc(Br)cc1	?	?	-14	-12%	0%	-77*
CN1OC[C@@H]2CN(C(=O)C(C)(C)C)[C@H](c3ccc(-c4cccnc4)cc3)C[C@@H]21	3%	1%	-10	10%	-3%	-24
SMILES	GLP1R cytotox	GLP-1R inv ag	DRD3 agonist	GLP-1R agonist	ClpP mod	DRD3 antagonist
CCOc1ccc2c(c1)C(C)=CC(C)(C)N2C(=O)Nc1ccccc1	7%	37%	-13	4%	28µM*	-24
CC1CCC(N2CCN(S(=O)(=O)Cc3ccccc3)CC2)CC1 (stereo not drawn)	-16%	-29%	1	8%	nt	4
Cc1ccc(F)c(S(=O)(=O)NC(=O)C2(C)CCN2C(=O)Cc2cccc3ccccc23)c1 (stereo not drawn)	2%	0%	-1	4%	2%	-2
CCCCCc1cc(=O)oc2c(C(CCN3CCCCC3)c3ccc4c(c3)OCO4)c(OC)cc(OC)c12 (stereo not drawn)	2%	-1%	-63	4%	-27%	-20
COc1ccc(N(Cc2cc3cc(C)ccc3[nH]c2=O)C(C)=O)cc1	1%	0%	-1	-2%	-27%	1
Cc1cc(OCCNCCO)cc(C)c1Cl	82%	8.9µM*	-10	0%	-2%	0
COC(=O)c1sc2cccc(F)c2c1S(=O)(=O)NCc1ccccc1Cl	-14%	-10%	4	nt	-2%	nt
Cc1ccc(NC(=O)CNc2ccc(OC(C)C)cc2)c(C)c1	-10%	?	-2	-8%	1%	-23
CC1(C(=O)O)CCCN(C(=O)c2ccc(OC(F)F)cc2)C1 (stereo not drawn)	1%	7%	0	-5%	1%	-4
COc1ccccc1-c1cc2nc(-c3ccccc3)cc(N3CCN(C(=O)c4ccco4)CC3)n2n1	-3%	7%	39*	1%	4%	62
C=CCNc1nc(N2CCCCC2)c(C#N)c2c1CN(Cc1ccccc1)CC2	7%	?	-14	14%	28µM*	-6
Cc1cc2ccccc2cn1	nt	nt	nt	nt	-5%	nt
O=C(COC(=O)/C=C/c1ccccc1)NCc1ccco1	0%	2%	-5	4%	2%	-13
Cc1c(NC(=O)c2ccc(Br)o2)cccc1-c1nc2ccccc2o1	-5%	-1%	2	nt	-3%	nt
CC1=C(C(=O)Nc2cc(C)ccn2)C(c2ccc(C)cc2)C2=C(CCCC2=O)N1 (stereo not drawn)	40%	5%	-4	9%	28µM*	-14
CS(=O)(=O)N1CCCCC1c1cc(C(=O)Nc2cccc(C#N)c2)no1 (stereo not drawn)	1%	11%	-16	8%	3%	-8
